These results are taken from PubChem BioAssay AID504332 (National Center for Advancing Translational Sciences (NCATS), 2011).

Molecules are shown by their SMILES. Screen size: about 350,000 compounds; about 31,000 (8.9%) were called active. Another 15% or so got no clear call; they are omitted. What follows is part of a selection rich in actives, with near analogues and random picks from the rest. A number with no mark means an inactive call. Calls come from the whole dose curve; as a rule, active = well fitted inhibition curve with a large enough effect; inconclusive = small, poorly fitted or top-dose-only effect; inactive = no such curve, though single readings can be large or run the other way.
% is set by controls: 0 for no effect and ±100 for the full control effect; potency is the fitted concentration of half-maximal effect.

Chain of Histone-lysine N-methyltransferase EHMT2 (Homo sapiens) (Q96KQ7 913-1193 limits assumed): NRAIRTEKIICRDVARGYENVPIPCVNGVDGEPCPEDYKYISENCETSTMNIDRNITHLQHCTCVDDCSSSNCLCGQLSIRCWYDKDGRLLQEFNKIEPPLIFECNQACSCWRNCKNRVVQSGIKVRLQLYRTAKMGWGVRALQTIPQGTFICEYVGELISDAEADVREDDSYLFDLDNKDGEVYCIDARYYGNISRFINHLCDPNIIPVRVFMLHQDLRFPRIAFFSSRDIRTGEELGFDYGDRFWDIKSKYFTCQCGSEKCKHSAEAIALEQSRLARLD

This assay has as its target Histone-lysine N-methyltransferase EHMT2 (Homo sapiens) (UniProt Q96KQ7). Description: qHTS Assay for Inhibitors of Histone Lysine Methyltransferase G9a. Note: nearly all actives have a fitted effect of over 75% in size. Conditions: G9a H3K9 monomethylation, AlphaScreen, 2 h; series mostly up to 59 µM; activity, negative = inhibition: at the top concentration. The source says: Methylated lysines, on the N-terminal tails of histone proteins serve as epigenetic markers to recruit factors that can then modify local chromatin structure to lead to functional consequences. G9a and other members of the SUV39 family of the SET domain-containing superfamily of histone lysine methyltransferases (HMT) have been identified to specifically methylate Lys9 of histone H3 (H3K9). G9a catalyzes the mono- and di-methylation of H3K9 in mammalian euchromatic regions, where the resulting H3K9me2 is indicative of transcriptional repression. […] The inhibition of G9a will result in transcriptional activation and work synergistically with DNA methyltransferase and histone deacetylase inhibitors, to kill cancer cells. This qHTS assay for identification of G9a inhibitors is a chemiluminescence based AlphaScreen (PerkinElmer). Methylation of biotinylated-histone peptide is measured through specific antibody-based detection, in conjunction with streptavidin-coated donor and anti-IgG antibody-coated acceptor beads. The method is particularly well suited for detection of inhibitors acting by the desired histone peptide competitive mechanism and is applicable to testing other HMTs. Although AlphaScreen has significant advantages with its utility in a variety of epigenetic target assays, the primary screening data provided in this deposition should be used with caution due to the prevalence of screening artifacts. An AlphaScreen counterscreen is highly recommended to be run against any putative actives to eliminate non specific artifacts. Alternatively, one can use other AlphaScreen assays in PubChem to filter out promiscuous hits. Quinn et al. A chemiluminescence-based method for identification of histone lysine methyltransferase inhibitors. Mol Biosyst 6(5): 782-8. 2010. PMID: 20567762 [2] Baell,Holloway. New substructure filters for removal of pan assay interference compounds (PAINS) from screening libraries and for their exclusion in bioassays. J Med Chem. 53(7):2719-40. 2010. PMID: 20131845 NIH Molecular Libraries Probe Production Network [MLPCN] NIH Chemical Genomics Center [NCGC] Structural Genomics Consortium (SGC) NIH Grant: 5U54 MH084681-02
To each well of a 1,536w plate, 2ul of HMT enzyme (final 20nM) were added, using a nanoliter dispenser. The G9a- and GLP-inhibitor BIX-01294 (CID: 25150857) are used as an intraplate control, with a 16-point titration in duplicate. A Kalypsys pin-tool transferred 23nl of library compound solution in DMSO to each well. Following a 15 min incubation of enzyme with compounds at room temperature, 1ul mixture of b-H3K9 peptide substrate (final 500nM) and SAM cofactor (final 20uM) were added. Reactions were allowed to proceed at room temperature for 2 hours. Methylated b-H3K9 peptide product was detected with 0.5 ug/mL rabbit polyclonal anti-monomethyl histone H3K9 antibody (Abcam Inc., Cambridge, MA) and 20 ug/mL each streptavidin-coated donor and anti-rabbit IgG acceptor AlphaScreen beads. Antibody and beads were added in a 1ul dispense, for a final volume of 4ul, and plates were incubated, protected from the light, for 10 min at room temperature. Microplates were then read on an EnVision multilabel plate reader using the 1,536 plate HTS AlphaScreen aperture (excitation time 80 ms, measurement time 240 ms).
With `CCCCCn1c(=O)[nH]c2cc(C(=O)Nc3cc(C)cc(C)c3)ccc2c1=O`, the “activity, negative = inhibition” value was 3.83%. The same measure, in the same setting: to `O=C(Cn1nnc(-c2ccc(CN3CCOCC3)cc2)n1)NC1CCCCC1` belongs 10.1% [at 12.7 µM]; to `COc1ccc(NC(=O)CC2SC(N3CCCCC3)=NC2=O)cc1OC` (stereo not given), 29.8% [at 12.7 µM]. Same read-out and setting: next, `CCOc1ccc(CC(=O)NCCc2csc3nc(-c4ccccc4F)nn23)cc1`: 34.6%; `CCOc1ccc(C(=O)COC(=O)c2ccc(-n3cnnn3)cc2)cc1`: 51.5% [at 102 µM]. Same read-out and setting: next, `CN(CC(=O)NCc1ccc2c(c1)OCO2)CC(=O)Nc1ccc(F)c(F)c1F`: 2.14% [at 12.7 µM]; `Cc1ccc(-c2cc(C(=O)NC3CCN(Cc4ccccc4)CC3)c3ccccc3n2)cc1`: 20.7%; `COc1ccc(-c2nc3ccccc3c(=O)n2CCc2ccc(O)cc2)cc1`: 12.4% [at 102 µM]. On to `CC(C)OC(=O)CN1C(=O)c2ccccc2C1=O`, for which the activity, negative = inhibition is -1.86% [at 12.7 µM]. On the same count and under the same terms, to `COc1cc(F)c(C2=CC(=O)CC(C)(C)C2)cc1F` belongs -4.97% [at 0.501 µM]. Take `COc1ccc2sc(N(CCCN(C)C)C(=O)c3ccc(S(=O)(=O)N(C)C4CCCCC4)cc3)nc2c1`: the activity, negative = inhibition is -7.7% [at 2.33 µM]. Still for that read-out and setting: next, `CCC(C)n1c(-c2cc(OC)c(OC)c(OC)c2)nc2nc3ccccc3nc21` (stereo not given): -1.08% [at 102 µM].

As for `Oc1ccccc1CN1CCN(C(c2ccccc2)c2ccccc2)CC1`, the Potency is 28.2 µM (active). Regarding `O=C(C1COc2ccccc2O1)N(Cc1cccnc1)c1nc2c(F)cc(F)cc2s1` (stereo not given), the “activity, negative = inhibition” value is -4.58%.

As to `CCN(CC)CCCNC(=O)c1ccc2c(=O)n(Cc3ccc4c(c3)OCO4)c(=S)[nH]c2c1`, the Potency is 31.6 µM (active). As to `Cc1ccc([N+](=O)[O-])cc1S(=O)(=O)N1CCCN(C)CC1`, the Potency is 56.2 µM (active). Turning to `CC(CN1CCOCC1)OC(=O)c1ccc(C(C)(C)C)cc1` (stereo not given), the “activity, negative = inhibition” value is 6.26% [at 0.501 µM]. Regarding `O=C(/C=C/c1ccccc1)c1ccoc1`, the “activity, negative = inhibition” value was 10.3% [at 12.7 µM]. Consider `COc1ccccc1CSc1ncc(-c2ccc([N+](=O)[O-])cc2)[nH]1`, for which the Potency is 8.91 µM (active).

With `Cc1nn(Cc2ccccc2)c(C)c1C(=O)NCCCN1CCCC1=O`, the “activity, negative = inhibition” value was 10.5% [at 12.7 µM]. On the same count and under the same terms, to `COc1cc(NC(=O)CN2CCN(S(=O)(=O)c3ccc(Br)cc3)CC2)cc(OC)c1` belongs -2.68%. On to `Clc1c(OCCCn2ccnc2)ccc2ccccc12`, for which the Potency was 79.4 µM (active). `O=C(CSc1nnc(CNC(=O)c2ccc(F)cc2)o1)Nc1ccc2c(c1)OCO2`: the “activity, negative = inhibition” value is 26.4% [at 102 µM]. `O=C(O)CCCn1c(=O)c2cccn2c2ccc(F)cc21`: the “activity, negative = inhibition” value is 24.2% [at 102 µM]. Same read-out and setting: to `Cc1cccc(C(=O)NCCCN2CCCC2=O)c1` belongs 16.7% [at 102 µM]. Regarding `CCCCN(C(=O)C1CCC1)c1c(N)n(Cc2ccccc2)c(=O)[nH]c1=O`, the “activity, negative = inhibition” value is -8.06% [at 12.7 µM]. Same read-out and setting: next, `COc1ccc(COCC(O)CN2CCC(C(N)=O)CC2)cc1` (stereo not given): 3.3% [at 102 µM]. For `O=C(O)/C=C/C(=O)NNc1ccc([N+](=O)[O-])cc1`, the Potency was 7.94 µM (active).

`O=C(NC(=S)Nc1cccc2c(O)cccc12)c1cccc(Br)c1`: the Potency is 50.1 µM (active).

Turning to `COc1ccc2c(CC(=O)OCC(=O)Nc3ccccc3[N+](=O)[O-])coc2c1`, the Potency is 11.2 µM (active). With `CC(C)c1ccc(S(=O)(=O)N2CCN(C(C)C(=O)NC3CCCC3)CC2)cc1` (stereo not given), the “activity, negative = inhibition” value is -7.57% [at 2.33 µM]. The same measure, in the same setting: next, `CC(Sc1ncnc2c1cnn2-c1ccccc1)C(=O)Nc1ccc(N2CCOCC2)cc1` (stereo not given): 9% [at 0.501 µM]; `Cc1ccc(-c2csc(NC3OC(=O)c4ccccc43)n2)cc1` (stereo not given): -11.2% [at 102 µM]. In the case of `COc1cccc(Cn2c(SCc3ccc(C(=O)N4CCC(C)CC4)cc3)nc3ccncc32)c1`, the Potency was 1.78 µM (active). For `COc1cccc2sc(N(CCCN(C)C)C(=O)C(c3ccccc3)c3ccccc3)nc12`, the Potency was 6.31 µM (active).

As to `Cc1cc2nc(C)n(CCCNC(=O)Nc3ccccc3)c2cc1C`, the “activity, negative = inhibition” value was 11.2%. As for `O=C(O[C@H]1[C@H](Cc2ccccc2)NS(=O)(=O)[C@H]2C[C@@H]3C=C[C@]12O3)c1ccc([N+](=O)[O-])cc1`, the activity, negative = inhibition is -6.93% [at 2.33 µM]. Still for that read-out and setting: next, `COc1ccc(N(C)C(=O)CCS(=O)(=O)c2cccc3nsnc23)cc1`: -39.4%. Take `CC(=O)Nc1ccc(/C=N/NC(=O)c2cccs2)cc1`: the activity, negative = inhibition was -2.45% [at 102 µM]. Same read-out and setting: next, `COc1cccc(CNC(=O)CN2C(=O)NC(Cc3ccccc3)(c3ccccc3)C2=O)c1` (stereo not given): -1.58% [at 12.7 µM]; `CNC(=O)CN1C(=O)c2cccnc2Sc2ccccc21`: 18.1%. For `CCOc1ccc(N2CC(C(=O)NCc3ccccn3)CC2=O)cc1` (stereo not given), the “activity, negative = inhibition” value was -6.32% [at 102 µM].

`CCCn1c(SCC(=O)c2ccc3c(c2)OCCO3)nnc1C(C)C`: the Potency was 44.7 µM (active).

Turning to `O=C1N/C(=C/c2cccs2)C(=O)N1Cc1ccc(F)cc1`, the activity, negative = inhibition is -10.9% [at 102 µM]. Consider `CC(C)CC(=O)NC(=S)NNC(=O)c1cccc([N+](=O)[O-])c1`, for which the Potency was 22.4 µM (active). For the molecule `CCC(c1nnnn1Cc1ccccc1)N(Cc1cc2cc(OC)ccc2[nH]c1=O)CC1CCCO1` (stereo not given), the “activity, negative = inhibition” value is -31.1% [at 12.7 µM].

Turning to `Cc1ccc(S(=O)(=O)NCCC(=O)NC2CCN(Cc3ccccc3)CC2)cc1`, the “activity, negative = inhibition” value is 14.9%. For `Cc1cccc(C(=O)Nc2ccc(-c3nc4ncccc4o3)cc2C)c1`, the “activity, negative = inhibition” value was -23.1%. Same read-out and setting: to `COc1ccc2cc(C(=O)O)n(CC(=O)c3ccccc3)c2c1` belongs 10.7% [at 102 µM]; to `O=C(NCc1ccncc1)c1cccc(NS(=O)(=O)c2ccc(F)c(F)c2)c1`, -0.45%. The same measure, in the same setting: next, `CCCCN1C(=O)C(C)=C(C)C1OCCc1ccc(OC)c(OC)c1` (stereo not given): -12% [at 0.501 µM]; `Cc1nnc(SCC(=O)NCc2ccccc2)s1`: -12.5%. With `CSCCC(NC(=O)COc1ccccc1)C(=O)N(C)CC(=O)Nc1ccc(C)cc1` (stereo not given), the “activity, negative = inhibition” value is -0.305%. With `Cc1csc2nc(COc3ccc(NC(=O)COc4ccccc4)cc3)cc(=O)n12`, the “activity, negative = inhibition” value was -2.98%. On to `Cc1ccc(C(=O)N2CC(=O)Nc3ccccc32)o1`, for which the “activity, negative = inhibition” value was 24.3%. Turning to `CCN(Cc1ccccc1)Cc1c(O)ccc2c(=O)c(-c3ccc(Cl)cc3Cl)coc12`, the “activity, negative = inhibition” value is -2.39%. On the same count and under the same terms, to `COc1cccc(OCC(O)CNC(=O)c2oc3c(C)c(C)ccc3c2C)c1` (stereo not given) belongs 14.5% [at 102 µM]; to `O=S(=O)(NCCCCCCNS(=O)(=O)c1c(F)cccc1F)c1ccc2c(c1)OCCO2`, 21.9% [at 2.33 µM].

Take `CCc1ccc(C(=O)NN=C2CCCCCC2)s1`: the “activity, negative = inhibition” value was 1.85% [at 102 µM].

Regarding `CC(=O)c1c(C)[nH]c(C(=O)N2CCN(S(=O)(=O)c3ccc(F)c(F)c3)CC2)c1C`, the activity, negative = inhibition is -26.5% [at 102 µM]. For the molecule `COc1cc(NC(=O)Cn2nc(-c3ccc(C)c(C)c3)ccc2=O)cc(OC)c1`, the “activity, negative = inhibition” value is 2.48%. For the molecule `CC(C)c1c(O)nc(SCCOc2ccc(Cl)cc2)[nH]c1=O`, the “activity, negative = inhibition” value was 4.44% [at 102 µM]. On the same count and under the same terms, to `COc1ccc(S(=O)(=O)N2CCOCC2)cc1C(=O)NC1CCCCC1` belongs 18.8% [at 102 µM]. With `Cc1ccc(S(=O)(=O)c2nnn3c2nc(N2CCN(c4ccccc4F)CC2)c2cc(Cl)ccc23)cc1C`, the “activity, negative = inhibition” value is 7.4%. Regarding `Fc1ccc(/C=N/n2c(COc3ccccc3)n[nH]c2=S)cc1`, the Potency is 1.58 µM (active).
